Hits are enriched below; roughly 2.1% of the tested compounds scored in any of these assays.
IDE inh = inhibits human insulin-degrading enzyme in HEK cells; FAbetaB cleavage, fluorescence polarization; 0.41% of 320,000 active; AID 434962; inhibition, % at 5.59 µM;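 active means percent inhibition above the average of all tested compounds plus 3 SD, set per screening campaign, cut at about 16% in these data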;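 further: IDE supplied by intact live HEK cells; FP after avidin binding of uncleaved biotin substrate so inhibition keeps polarization high; 0% = DMSO wells and 100% = 60 µM reference IDE inhibitor Ii1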
Mot1-301 SUMO = blocks SUMOylation pathway, rescuing yeast Mot1-301 growth | S. cerevisiae Mot1-301 growth rescue, ATP luminescence, 38.5C; percent above DMSO median, 100 means doubled | 1% of 320,000 active | growth rescue, % at 18.8 µM;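 active means every valid replicate shows activation above 250% relative to neutral control wells; inactive means the rest, any valid replicate at or below 250%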;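 further: OY570 slx delta 5 strain wells were the positive control but not used for scaling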
IDE cell activ = boosts human insulin-degrading enzyme activity in HEK cells | P14735 | FAbeta-B cleavage, fluorescence polarization; 0% vehicle, 100% cell-free pure enzyme wells | activation, % at 5.96 µM | 0.073% of 340,000 active | AID 493087;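 active means activation above the mean of all tested compounds plus 3 SD, set per screening campaign, cut at about 17% in these data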
LANA-H2B inh = blocks KSHV LANA binding to histone H2A/H2B. cell-free LANA-H2A/H2B peptide, fluorescence polarization. 0.6% of 320,000 active. inhibition, % (test concentration not listed). Q9QR71; in the data active means inhibition mostly above about 10%, no sharp cut-off; inactive means mostly below about 6.7%
HDAC3 inhib = blocks human histone deacetylase 3 | O15379 | 0.15% of 320,000 active | inhibition, % at 8.3 µM | recombinant HDAC3, fluorogenic peptide/trypsin coupled, fluorescence; in the data active means inhibition above about 26%, passing the limit was not always enough; inconclusive means no clear call, values can overlap the other calls
Yeast Mot1 SUMO = yeast SUMO pathway inhibition in dose response. S. cerevisiae Mot1-301 galactose growth, ATP luminescence, 24 h; -100 = growth of slx-deleted rescue strain. 2,300 tested, under 10 active. growth activity, percent, % at 42 µM. shares compounds with Mot1-301 SUMO;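 active means Signal drops as the depositor expects, and the fitted half-maximal dose is no more than ten times the top valid tested dose; inconclusive means Poor fit, or a flat curve whose signal drops by 30% to 70%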;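 further: more negative values mean stronger growth rescue toward the control strain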
Numbers without * were called inactive; ? = inconclusive; . = not tested or not shown; + = active, no number; [ ] = remark or other dose.

SMILES	IDE inh	Mot1-301 SUMO	IDE cell activ	LANA-H2B inh	HDAC3 inhib	Yeast Mot1 SUMO
CCOC(=O)C1(CCOc2ccccc2)CCN(Cc2cccc(OC)c2O)CC1	1	517*	5	-7	-4	0
CN(C)c1ccc(/C=N\Nc2ccccn2)cc1	4	458*	1	1	7	-1
CC(C)(C)c1ccc(C(=O)OC/C(O)=C(\C#N)c2nc3ccccc3s2)cc1	-5	-14	-2	8	3	.
CCOC(=O)C1CCN(C(=O)COc2ccc(S(=O)(=O)N3CCOCC3)cc2C)CC1	-1	718*	6	1	0	0
Brc1ccc(C2=CC(c3ccco3)n3nnnc3N2)cc1 (stereo not given)	8	-5	13	2	0	.
CC(C)CC(NC(=O)C(CC(C)C)NC(=O)OC(C)(C)C)C(N)=O (stereo not given)	-4	7	2	-5	3	.
Cc1ccc(O)c(C(=O)c2cnn(-c3ccccc3)c2)c1	-12	8	5	2	0	.
O=S(=O)(CCN1CCCCC1)Oc1ccc(Cl)cc1Cl	5	922*	6	-5	.	1
CN(C)c1oc(-c2ccccc2Cl)nc1S(=O)(=O)c1ccccc1	1	636*	5	-2	-13	0
CCOC(=O)C1C(=O)C=C(c2ccc([N+](=O)[O-])cc2)CC1c1ccccc1 (stereo not given)	4	-26	1	-1	5	.
COc1ccc2oc(=O)c(C(=O)NCc3ccco3)cc2c1	-2	654*	-3	-1	.	0
CCNC(=O)C1CC(=O)N(Cc2ccc3c(c2)OCO3)C(=Nc2ccc(F)cc2)S1 (stereo not given)	2	781*	4	1	3	1
Fc1ccccc1N1CCN(c2nnnn2-c2ccccc2)CC1	-2	7	8	-2	-7	.
O=C(NC1CCCCCC1)C1CCN(S(=O)(=O)c2cccc3cccnc23)CC1	4	561*	2	1	-5	1
COc1cc(OC)c(C(=O)N2CCN(c3ccccn3)CC2)cc1OC	-1	798*	-2	1	-2	0
O=C(Cc1cccc(NC(=O)C2CCN(C(=O)C3CC3)CC2)c1)Nc1cccc(C(=O)N2CCCCC2)c1	.	.	-3	.	.	.
O=C(CC(=O)c1c(F)cccc1Cl)c1ccccc1O	2	14	2	-7	3	.
O=C(NCc1ccccc1Cl)c1ccc2c(c1)SC1=NS(=O)(=O)CCN12	1	-28	2	-21	5	.
CCOC(=O)C(=O)N1CCN(c2nc(-c3ccc(Cl)cc3)cs2)CC1	8	16	-8	2	11	.
CC(=O)c1cccc(NC(=O)CN(c2cccc(F)c2)S(C)(=O)=O)c1	0	682*	-1	-2	-15	0
Cc1noc(C(C)C)c1C(=O)Nc1ccc(-c2nnc3n2CCCCC3)cc1	2	30	-5	-3	0	.
O=C(C[n+]1ccc(C(=O)N/N=C/c2ccc(Cl)cc2Cl)cc1)c1ccccc1	8	712*	-8	-2	3	0
C/C(CC1(O)C(=O)Nc2ccccc21)=N\O (stereo not given)	-1	519*	3	4	-2	0
Cc1noc(C)c1COc1ccc(C(=O)N2CCC(C)CC2)cc1	5	-13	1	2	5	.
CN(C(=O)CSc1nnc(-c2cccc(F)c2)n1N)C1CCS(=O)(=O)C1 (stereo not given)	1	401*	1	0	-3	0
SMILES	IDE inh	Mot1-301 SUMO	IDE cell activ	LANA-H2B inh	HDAC3 inhib	Yeast Mot1 SUMO
COc1ccc(/C=C2\SC(=S)N(c3cccnc3)C2=O)cc1	-1	3	0	5	3	.
CCC1=Nc2cc(C(=O)NCc3ccco3)ccc2Sc2ccccc21	0	397*	2	1	5	1
COc1cc(C2(c3ccc(O)c(OC)c3)C(=O)Nc3c(C)cc(Br)cc32)ccc1O	-1	79	5	1	-2	.
CC(Oc1ccc(Cl)cc1Cl)C(=O)NCCN1CCOCC1 (stereo not given)	2	77	0	-7	0	.
CCOC(=O)c1ccccc1NC(=O)COC(=O)c1ccc(OCC(=O)N2CCOCC2)c(OCC)c1	.	.	1	.	.	.
COc1ccc(-c2csc(NC(=O)CCS(=O)(=O)c3ccccc3)n2)c(OC)c1	-6	454*	0	-6	1	0
COc1cc(/C=C2/CCCC(C(=O)C(F)(F)F)=C2O)ccc1O	3	2	0	1	.	.
CC(C)Sc1ccc(C(=O)Nc2ccc(F)cc2F)cn1	-1	537*	3	-2	-1	0
O=C(OCCOc1ccccc1F)c1cccc(S(=O)(=O)N2CCOCC2)c1	-1	87	-2	-6	-2	.
CC1(C)CC(=O)C(CC2CCCCC2=O)C(=O)C1 (stereo not given)	3	575*	2	0	3	0
CCNc1nc(NCC)nc(SCCOC(=O)Nc2ccccc2)n1	-7	+	-4	1	2	0
CCN(CC)C(=O)C1CCCN(c2ccc([N+](=O)[O-])cc2/C=N/NC(=O)c2cccc(Br)c2)C1 (stereo not given)	0	648*	1	-3	-1	0
CCn1c(=O)n(CC)c2cc(NC(=O)c3ccccc3Cl)ccc21	2	406*	8	2	13	2
COc1ccccc1C1CC(=O)Oc2cc(O)ccc21 (stereo not given)	.	.	-1	.	.	.
O=C1CN(C(=O)COC(=O)c2ccccc2NCc2ccco2)c2ccccc2N1	-3	728*	0	-2	-49	0
CCOC(=O)c1c(N)sc(C(=O)N2CCCC(C(N)=O)C2)c1C (stereo not given)	5	933*	0	7	-2	1
O=C(c1cc2ccccc2o1)N1CCN(C/C=C/c2ccccc2)CC1	-3	541*	8	1	6	0
COc1ccccc1CNc1ncnc2c1nnn2Cc1ccccc1	4	514*	1	-1	1	0
CN1C(=O)C(O)(CC(=O)c2ccccc2O)c2cc(Br)ccc21 (stereo not given)	0	-9	1	47*	-3	0
CN(C)CC/C=C1/c2cc(F)ccc2Sc2ccc(Cl)cc21	2	738*	2	1	8	0
O=C(NC1CCCC1)C(c1cccs1)N(C(=O)c1ccno1)c1ccccc1 (stereo not given)	3	815*	-3	0	1	0
Cc1cc2c(C)ccc(C)c2nc1SCC(=O)c1cccs1	3	591*	6	1	2	-1
c1ccc(C(c2nnnn2C2CCCC2)N2CCCCCC2)nc1 (stereo not given)	0	0	6	1	1	.
O=C(Nc1nc2ccccc2s1)c1cccc(S(=O)(=O)N2CCc3ccccc32)c1	-1	+	5	1	.	0
